Source: PubChem BioAssay (several laboratories)
In the library only some 1% were active in any assay of this set; here they are far more common.
ugtP null kill: growth inhibition of S. aureus ugtP deletion strain. S. aureus RN4220 ugtP deletion, OD600 growth, 16 h. growth inhibition, % (test concentration not listed). hit rate 0.54% among 330,000. AID 1259309; in the data active = growth inhibition above about 68%;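 also: plate controls were untreated wells for no effect and antibiotic for full effect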
RN4220 kill: S. aureus RN4220 growth inhibition | OD600, 16 h | inhibition, % (no concentration beside the values) | hit rate 0.33% among 330,000; in the data active = inhibition above about 85%;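 also: plate controls were untreated cells for no effect and reference antibiotic for full effect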
PriA SSB inh: blocks PriA binding to SSB C-terminal tail; AlphaScreen SSBct-PriA binding, biotinylated peptide; inhibition, % at 33 µM; hit rate 0.6% among 430,000; in the data active = inhibition mostly above about 37%, no sharp cut-off; inactive = mostly below about 20%;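 also: plate controls were negative control peptide for no effect and reference peptide for full effect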
Mtb hypoxia rep: reduces hypoxia-regulated biosensor signal in M. tuberculosis. M. tuberculosis hypoxia-regulated fluorescent reporter, fluorescence. fluorescence inhibition, % (concentration not given with the values). hit rate 0.1% among 300,000. AID 1159583; in the data active = fluorescence inhibition mostly above about 23%, no sharp cut-off; inactive = mostly below about 17%
Mtb bLac sens: beta-lactam sensitization of Mtb H37Rv. M. tuberculosis H37Rv growth with meropenem, percent inhibition. inhibition, % at 25 µM. hit rate 0.27% among 330,000; call rule not given here;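 also: growth measured after seven days incubation then overnight dye step; 0% = bacteria only wells and 100% = bacteria with antibiotic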
* marks the source's active call; other numbers are inactive results; u = inconclusive; x = no result shown; ! = not confirmed by another sample.

SMILES | ugtP null kill | RN4220 kill | PriA SSB inh | Mtb hypoxia rep | Mtb bLac sens
O=c1c2ccccc2c(CNS(=O)(=O)Cc2ccc(F)cc2)nn1CCN1CCCC1 | x | x | 1 | x | x
CCN(CC)CCOc1ccc(C(=C(Cl)c2ccccc2)c2ccccc2)cc1 | 71 | 97*! | x | x | x
CO[C@@H](CNC(=O)CSC1CCCC1)c1ccccc1C | x | x | -3 | x | x
Cc1ccc([C@@H]2CC=C(C(=O)O)[C@H](c3ccc(C(C)(C)C)cc3)N2S(=O)(=O)c2ccc(C)cc2)cc1 | -1 | 45 | 2 | -1 | 4
O=C(CCNC(=O)c1ccccc1Br)N=Nc1c(O)[nH]c2ccccc12 | x | x | -24 | x | x
CC(C)COc1ccc(Cc2cnc(N)nc2N)cc1 | 97* | 16 | -7 | 6 | -11
CN(C)S(=O)(=O)c1cccc(NC(=S)Nc2cc(Cl)cc(Cl)c2)c1 | 100* | 100* | -4 | 9 | 91
O=C(Cn1cccn1)NC1CCC(Oc2ccccn2)CC1 (stereo not given) | x | x | -5 | x | x
NC(=NOC(=O)/C=C/c1ccccc1)c1ccc(Cl)cc1 | x | x | -7 | x | x
O=C(Cc1cc(=O)[nH]c(SCc2cccc(Cl)c2)n1)NCCC1=CCCCC1 | x | x | 40* | x | x
Cc1ccc(C)c(NC(=O)CSc2n[nH]c(-c3ccccn3)n2)c1 | -5 | -1 | 80* | 3 | 93
CCCN1CCCc2cc(CCNS(=O)(=O)c3ccc(Cl)cc3)ccc21 | x | x | 62* | x | x
Cc1ccc2c(c1)C1CN(C)CCC1N2Sc1ccccc1[N+](=O)[O-] (stereo not given) | x | x | 55* | x | 29
Cc1ccc(-c2[nH]nc(N)c2N=Nc2cccc(Cl)c2C)cc1 | 99* | 84 | 2 | -6 | x
Cn1cccc1C(CNC(=O)c1ccco1)N1CCc2ccccc2C1 (stereo not given) | x | x | 9 | x | x
O=C(C[n+]1ccc(CCSc2ccc(F)cc2)cc1)c1ccccc1 | 14 | -7 | 46* | 8 | 53
Cc1cc(CCNC(=O)CCC(=O)c2ccccc2)on1 | x | x | -21 | x | x
CC(=O)OCC1=C(C(=O)O)N2C(=O)C(NC(=O)COc3ccc(F)cc3)C2SC1 (stereo not given) | 101* | 100* | 6 | 37* | x
N#CC(C#N)=C1C=CC=CN1/C(=C\c1ccco1)C(=O)c1ccc(-c2ccccc2)cc1 | -4 | 2 | 8 | 6 | 4
COc1cc(NC(=O)CN2C(=O)NC(c3ccccc3)(c3ccccc3)C2=O)cc(OC)c1 | x | x | 45* | x | -1
O=C(c1ccccc1Br)N1CCC(c2ccc3c(c2)OCO3)C1 (stereo not given) | x | x | -2 | x | x
O=C(CSc1ccc(-c2ccccn2)nn1)NCc1ccc(F)cc1 | -1 | 6 | 3 | 13 | -1
CCCN1CCCc2cc(CCNS(=O)(=O)c3cccc(Cl)c3)ccc21 | x | x | 64* | x | x
CC(=O)c1c(O)cc(O)c(C(C)=O)c1O | 89* | 86* | -8 | x | -4
O=C(Nc1cccc(O)c1)c1cccc(C(=O)Nc2cccc(O)c2)c1 | 4 | 0 | 32 | 47* | 10
SMILES | ugtP null kill | RN4220 kill | PriA SSB inh | Mtb hypoxia rep | Mtb bLac sens
COCCN=c1scc(-c2ccccc2)n1N=Cc1c[nH]c2ccccc12 | 17 | -15 | 51* | -1 | x
Cc1ccc2nc(SCC(=O)c3c[nH]c4ccccc34)[nH]c2c1 | -12 | -5 | 0 | 3 | -7
C=CCNC(=S)N1CCN(c2cc3c(cc2F)c(=O)c(C(=O)O)cn3CC)CC1 | 99* | 98* | -3 | 6 | 97
CC(NCc1cccc(Cl)c1Cl)C(O)c1ccccc1 (stereo not given) | 3 | 4 | 116* | 11 | -3
CCOc1ccc2nc(N(CCN(C)C)C(=O)c3ccc4c(c3)CCCC4)sc2c1 | -25 | -4 | 55*! | 5 | -17
CCCN1CCCc2cc(CCNC(=O)c3cccs3)ccc21 | x | x | 63* | x | x
CCCCCn1c(NS(=O)(=O)c2ccccc2)c(C(=O)OCC)c2nc3ccccc3nc21 | x | x | 70* | x | x
Cc1ccc(C)c(NC(=O)Cn2c(-c3nc(-c4ccccc4)no3)cccc2=O)c1 | x | x | -13 | x | x
COCCN1CCCc2ccc(NS(=O)(=O)c3c(C)c(C)c(C)c(C)c3C)cc21 | x | x | 38* | x | x
O=C(NCC(O)c1cccc2ccccc12)NC(c1ccccc1)c1ccccc1 (stereo not given) | x | x | 0 | x | x
NC(N)=NS(=O)(=O)c1ccc(NC(=S)NC(=O)/C=C/c2cccs2)cc1 | 85* | 3 | -9 | 10 | 3
CCOC(=O)CCC(=O)N1CCCC(c2nn(C)c(=O)n2-c2ccccc2)C1 (stereo not given) | x | x | -18 | x | x
CC(=NNC(=O)C(C)Oc1ccc([N+](=O)[O-])cc1)c1ccccn1 (stereo not given) | -14 | 3 | 48* | 1 | x
COc1ccc(OCc2nc(C#N)c(NCCCn3ccnc3)o2)cc1 | -6 | 2 | -7 | 1 | -16
Cc1cc(Nc2ccc(NC(=O)Cc3c[nH]c4ccccc34)cc2)nc(N2CCCC2)n1 | x | x | 45* | x | x
CCc1cc(=O)[nH]c(-n2nc(C)cc2N)n1 | x | x | 93* | x | x
CCCCN1C(=Cc2ccc3ccccc3[n+]2CC)Sc2ccccc21 | x | x | 14 | x | x
COc1ccc(Nc2nc(-c3ccccc3)nc3ccccc23)cc1 | 95* | 8 | -55 | 6 | 64
CCc1[nH]nc(N)c1-c1ccccc1 | x | x | -16 | x | x
C/[N+]([O-])=C/c1ccnc2c1ccc1cccnc12 | x | x | 148* | x | x
CCCc1ccc(Oc2cn[nH]c2-c2ccc(O)c(C)c2O)cc1 | 100* | 99* | 30 | 13 | -3
CC(=O)N1CCN(c2ccc(NC(=S)NC(=O)c3ccccc3)cc2)CC1 | 93* | 0 | -5 | 9 | 3
CCC1CCCCN1S(=O)(=O)c1ccc(C(=O)Nc2nnc(C3CC3)o2)cc1 (stereo not given) | 50 | 62 | -16 | -1 | 91
COc1cc(C)c(C)cc1S(=O)(=O)N1CCO[C@H](c2cc(Cl)cc(Cl)c2)C1 | x | x | -35 | x | x
O=C(/C=C/c1cccc([N+](=O)[O-])c1)Nc1ccc(-c2nc3ccccc3o2)cc1 | x | x | -9 | x | x
SMILES | ugtP null kill | RN4220 kill | PriA SSB inh | Mtb hypoxia rep | Mtb bLac sens
O=C(CSc1nccn1-c1ccc(Cl)cc1)NCCc1ccccc1 | x | x | 25 | x | x
CN1CCN(C(c2ccccn2)c2cc(Cl)c3cccnc3c2O)CC1 (stereo not given) | -4 | 7 | 91 | -3 | 5
CCCCCCc1ccc(-c2ncc(N)cn2)cc1 | 100* | 5 | 0 | 5 | 37
O=C(O)CNc1c([N+](=O)[O-])cc(C(F)(F)F)cc1[N+](=O)[O-] | x | x | 19 | x | x
Cc1cc(C(=O)N/N=C\c2cccs2)n[nH]1 | x | x | -1 | x | x
COc1ccc(-c2csc(NC(=O)c3ccccc3NS(=O)(=O)c3ccc(F)c(F)c3)n2)cc1 | 85 | 89* | 8 | -5 | -5
O=C(NC(=S)Nc1ccc(N2CCOCC2)cc1)c1ccc2c(c1)OCCO2 | 34 | 1 | 4 | x | 73
CCCCn1c(NC(=O)c2ccccc2Cl)c(C#N)c2nc3ccccc3nc21 | 26 | 44 | 36 | -5 | u
CCCn1c(C(=O)OC)cc2c1ccn2-c1ccc(F)cc1 | 97* | 15 | -9 | 18 | 25
COc1cccc(Nc2nc(-c3cccs3)nc3ccccc23)c1 | 68 | 28 | -66 | 3 | 96
Cc1cc(C)c2sc(N(CCN(C)C)C(=O)c3ccc(S(=O)(=O)N(C)CC4CCCO4)cc3)nc2c1 (stereo not given) | x | x | 24 | x | x
